# According to PubChem BioAssay AID504832 (National Center for Advancing Translational Sciences (NCATS), 2011):
# Out of some 310,000 compounds screened, about 18,000 (5.8%) were called active. A call without a number means that no potency is given here. Not shown: some 22% with an inconclusive outcome. The full list was thinned out, with actives kept by preference. Values without a mark were called inactive. Calls come from the whole dose curve; as a rule, active = well fitted inhibition curve with a large enough effect; inconclusive = small, poorly fitted or top-dose-only effect, or another doubt; inactive = no such curve, though single readings can be large or run the other way.
# Experiment: Primary qHTS for delayed death inhibitors of the malarial parasite plastid, 48 hour incubation
# Details: P. falciparum luciferase growth in erythrocytes; series mostly up to 28.7 µM
# How it was run: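 Luciferase-expressing parasites in RBCs, 2% Hct / 0.1% parasitemia final; RPMI 1640 + 0.5% Albumax; 37 C, 5% CO2, one generation; luminescence read-out, lower signal = inhibition.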
# Potency is the fitted concentration of half-maximal effect.
SMILES,Potency,"activity change, negative = inhibition"
CCCOC(=O)c1[nH]c2c(c1C)C(=O)CC(c1cc(OC)c(OC)c(OC)c1)C2 (configuration not stated),1.65 µM (active),–
COc1cccc(/C(C)=N/Nc2ncc(Cl)cc2Cl)c1,inactive,–
O=C(NC1CCCCC1)C1CCC(CNS(=O)(=O)c2ccccc2)CC1 (configuration not stated),inactive,–
C/C(=N\NC(=O)Cc1ccc(Br)cc1)c1cccnc1,inactive,–
Cc1ccc(OCCCC(=O)Nc2ccc(S(=O)(=O)Nc3cc(C)nc(C)n3)cc2)cc1,inactive,–
O=C(NCC1CCCO1)c1cc2c([nH]c3ccccc32)c(-c2ccc(F)cc2)n1 (configuration not stated),9.28 µM (active),–
O=C(NCc1cc(F)cc(C(F)(F)F)c1)C1CCC(=O)N(C2CCCC2)C1 (configuration not stated),inactive,–
Fc1ccccc1Cn1cnc(NC(=S)NCCc2ccccc2)n1,inactive,–
CC(C)(C)c1ccc(C(=O)N2CCC(C(=O)N3CCCCC3)CC2)cc1,inactive,–
O=C(COC(=O)c1cccs1)NCc1cccs1,inactive,–
O=C(Nc1ccc(C(=O)N2CCCCC2)cc1)c1cccc([N+](=O)[O-])c1,inactive,–
Cc1cnc(CN(C)C(=O)C2CCC(=O)N(CCc3cccc(F)c3)C2)[nH]1 (configuration not stated),inactive,–
CCCCn1c(-c2cccc(C)c2)nc2cc3[nH]c(=O)c(C(C)C)nc3cc21,9.28 µM (active),–
CCOC(=O)c1sc(NC(=O)CSc2nnc(-c3ccco3)o2)c(C(=O)OCC)c1C,inactive,–
COc1ccc(O)c(C(=O)c2cnc3c(c2)c(-c2ccc(F)cc2)c(C#N)c(=O)n3C)c1,1.65 µM (active),–
CS(=O)(=O)N1CCCC(C(=O)Nc2ccccc2C(F)(F)F)C1 (configuration not stated),inactive,–
COc1ccc(NC(=O)COc2ccc(C(=O)c3ccc(F)cc3)cc2)cc1S(N)(=O)=O,inactive,–
N/C(=N\OC(=O)Cc1ccccc1[N+](=O)[O-])c1ccc(Br)cc1,inactive,–
COc1cc(NS(=O)(=O)c2ccccc2)ccc1-n1nc(C)cc1C,inactive,–
O=c1oc(/C=C/c2ccccc2)nc2ccccc12,inactive,–
COc1cccc(C2CC(c3cccs3)=NN2C(=O)CSC2=NCCS2)c1OC (configuration not stated),10.4 µM (active),–
N#Cc1ccc(CN2CCN(CC(=O)Nc3ccccc3C(=O)NC3CC3)CC2)cc1,inactive,–
Cc1cc(=O)oc2cc(OCC(=O)N3CCN(c4ccc(F)cc4)CC3)c(Cl)cc12,inactive,–
COc1ccc(C2=NN(C(=O)CSc3nnnn3C)C(c3ccco3)C2)cc1 (configuration not stated),inactive,–
O=c1c2ccccc2ncn1/N=C/c1ccccc1,inactive,–
COc1c(O)ccc2c1CN1CCc3cc4c(cc3C1C2)OCO4 (configuration not stated),1.85 µM (active),–

SMILES,Potency,"activity change, negative = inhibition"
CCOC(=O)c1c(NC(=O)C2CCN(S(=O)(=O)c3ccc(Cl)cc3)CC2)sc2c1CCCC2,8.28 µM (active),–
CC(Sc1nncn1C)C(=O)Nc1cc(C(F)(F)F)ccc1N1CCOCC1 (configuration not stated),inactive,–
O=C(NC(Nc1nc2ccc([N+](=O)[O-])cc2s1)(C(F)(F)F)C(F)(F)F)c1ccccc1,1.65 µM (active),–
O=C(Cc1ccc(Br)cc1)NCCN1CCOCC1,–,5.97% [at 0.00184 µM]
O=C(Nc1cccc(C(=O)N2CCCC2)c1)c1ccccc1,inactive,–
COC(=O)C1(C)CC1(c1ccccc1)c1ccccc1 (configuration not stated),–,-9.84% [at 0.00184 µM]
O=C(CC1N=C2c3ccccc3N=C(SCc3ccccc3Cl)N2C1=O)NCc1ccco1 (configuration not stated),4.65 µM (active),–
COc1ccc(NC(=O)CCS(=O)(=O)c2cc3c(cc2Cl)NC(=O)CO3)cc1OC,inactive,–
CC(C)(C)NC(=O)C(c1ccncc1)N(C(=O)CNC(=O)c1ccco1)c1ccc2c(c1)OCO2 (configuration not stated),inactive,–
CCCc1nn2c(=O)cc(CSCC(=O)Nc3cccc(C)c3)nc2s1,inactive,–
CCSc1nsc(NC(=O)Nc2ccccc2OC)n1,inactive,–
O=C(COC(=O)Cn1[nH]c(=O)c2ccccc2c1=O)Nc1c(Cl)cccc1C(F)(F)F,inactive,–
CCc1ccc(NC(=O)CN2CCC(C(=O)c3ccc(OC)cc3)CC2)cc1,inactive,–
Cc1[nH]c2ccccc2c1C(=O)CN1CCCC(C)C1 (configuration not stated),inactive,–
COc1ccc(CSc2nnnn2-c2ccc(C(=O)O)cc2)cc1,inactive,–
CC(C)(C)NC(=O)NCc1ccco1,inactive,–
CN(C)CCCn1c(SCc2ccc(Cl)cc2)nnc1-c1ccncc1,inactive,–
COc1ccc(-n2c(O)c(C=NCC(c3ccco3)N3CCCC3)c3ccccc3c2=O)cc1OC (configuration not stated),9.28 µM (active),–
COc1cc(C(C(=O)NC2CCCC2)N(C(=O)c2ccco2)c2ccccc2C(C)=O)cc(OC)c1OC (configuration not stated),inactive,–
O=C(O)CCCn1c(=O)c2cccn2c2ccc(F)cc21,inactive,–
Cc1ccc(C)c(NC(=O)C2CCCN2C(=O)OC(C)(C)C)c1 (configuration not stated),inactive,–
CCCNC(=O)COc1coc(CN2CCN(Cc3ccccc3)CC2)cc1=O,inactive,–
COCCn1c(SCC(=O)Nc2cc(Cl)ccc2OC)nc2c(c1=O)SC(C)C2 (configuration not stated),8.28 µM (active),–
CC(C)CNC(=O)c1cc(-c2ccc(Br)cc2)on1,inactive,–
Cc1ccc2nnn(Cc3cccc(C(C)(C)C)c3O)c2c1,11.7 µM (active),–
CCCOc1cccc(C(=O)Nc2ccccc2C(=O)N2CCN(C)CC2)c1,inactive,–

SMILES,Potency,"activity change, negative = inhibition"
COc1ccc(/C=C/C(=O)c2cc(Br)ccc(=O)c2O)cc1,13.1 µM (active),–
CCOc1ccc(CCNC(=O)COC(=O)c2ccc(F)c(S(=O)(=O)N3CCOCC3)c2)cc1OCC,14.7 µM (active),–
CC1CCCC(NC(=O)c2cc(-c3ccncc3)nc3ccccc23)C1C (configuration not stated),inactive,–
COc1ccc(NC(=O)c2nc(-n3nc(C)cc3C)ccc2Cl)cc1Cl,inactive,–
Nc1cc(N)nc(SCc2cccc(F)c2)n1,inactive,–
O=C(Nc1nnc(-c2ccc(F)cc2)s1)c1c(F)cccc1Cl,inactive,–
O=C(COc1nsnc1N1CCOCC1)Nc1ccccc1Cl,inactive,–
CCCC(=O)Nc1nnc(-c2ccccc2)o1,inactive,–
COC(=O)c1cccc(N(C(=O)CNC(=O)c2cccs2)C(C(=O)NCC2CCCO2)c2ccc(OC)c(OC)c2)c1 (configuration not stated),inactive,–
CCCOc1cccc(C(=O)NCCCNC(=O)c2cccnc2)c1,inactive,–
O=C(COC(=O)c1ccccc1Cl)NC1CCCCCCC1,inactive,–
COc1ccc(C(=O)NCc2nnc(SCC(=O)Nc3cccc(OC)c3)o2)cc1,inactive,–
O=C(Nc1c2c(nc3ccccc13)CCCC2)c1ccccc1Br,inactive,–
O=C(c1ccc(Cn2cc([N+](=O)[O-])cn2)o1)N1CCCC1,inactive,–
COc1cccc(N2C(=O)CC(N3CCc4ccccc4C3)C2=O)c1 (configuration not stated),inactive,–
Cc1ccc(S(=O)(=O)N2CCN(C(=O)CSc3cc(C)ccc3C)CC2)c(C)c1,inactive,–
CCSc1nc2sc3c(c2c(=O)[nH]1)CC(C)(C)OC3,inactive,–
Cc1ccccc1N(C(=O)CNC(=O)c1cccs1)C(C(=O)NC1CCCC1)c1ccncc1 (configuration not stated),inactive,–
CC(C)c1ccc(NC(=O)[C@@H](NC(=O)N2CC(=O)Nc3ccccc32)C(C)C)cc1,inactive,–
Cc1cc(Cl)ccc1C(=O)C1CCCN(C(=O)c2nonc2C)C1 (configuration not stated),inactive,–
Cc1cccc(NC(=S)NC(=O)c2ccc(Br)o2)c1,inactive,–
CCN1C(=O)/C(=c2\s/c(=C3\Sc4ccccc4N3C)c(=O)n2C)N(C)C1=S,inactive,–
CCOc1c(Nc2cccc(Cl)c2)c(=O)c1=O,7.38 µM (active),–
COc1cccc(N2CC(NS(=O)(=O)c3cccs3)CC2=O)c1 (configuration not stated),inactive,–
C=CCn1c(SCC(=O)Nc2ccc(NC(C)=O)cc2)nc2sc(C)c(C)c2c1=O,inactive,–
O=C1NNC(c2ccccc2)=N/C1=C\c1ccc(Cl)cc1,6.57 µM (active),–

SMILES,Potency,"activity change, negative = inhibition"
CCN1CCCC1Cn1cnc2c([nH]c3cc(OC)ccc32)c1=O (configuration not stated),inactive,–
O=C(COc1ccc(Cl)cc1)NCCS(=O)(=O)N1CCN(c2ccc(F)cc2)CC1,inactive,–
COc1ccc(F)cc1C(=O)COC(=O)c1n[nH]c(=O)c2ccccc12,inactive,–
Cn1nccc1C(=O)NC1CCCc2c1cnn2-c1ccccc1F (configuration not stated),inactive,–
c1ccc(-c2cn3cccnc3n2)cc1,inactive,–
O=C(CSc1ccc(-c2ccco2)nn1)Nc1cccc(F)c1,inactive,–
COc1ccc(C(=O)NCCn2nc(C)cc2C)cc1OC1CCN(C(C)=O)CC1,inactive,–
CCCOc1ccc(NC(=O)C2CCCNC2=O)cc1 (configuration not stated),inactive,–
OCC[C@H]1C[C@H](O)[C@@H](O)[C@]2(CCc3ccccc3O2)O1,inactive,–
Cc1ccc(S(=O)(=O)N2CCCCC2)cc1C(=O)N1CCN(CCO)CC1,inactive,–
O=C1CC(c2cccc(Br)c2)C2=C(CCCC2=O)N1 (configuration not stated),inactive,–
CCOC(=O)N1CCN(CCC(=O)Nc2ccccc2)CC1,inactive,–
CCS(=O)(=O)C1=NSC2=NC(=O)/C(=C\c3ccc(OS(=O)(=O)c4ccccc4)cc3)C(=N)N21,inactive,–
Cc1ccccc1NC(=O)Cc1nc(COC(=O)c2ccc(C(F)(F)F)cc2)cs1,inactive,–
CCCC1=Nc2cc(C(=O)NCc3ccco3)ccc2Sc2ccccc21,4.65 µM (active),–
COc1cc(OC)cc(-c2c(-c3ccc(F)cc3)c3cc(-c4ccc5cc[nH]c5c4)ccc3n2C)c1,5.22 µM (active),–
CCN(CC)c1ccc(S(=O)(=O)N2CCCCC2)cc1NC(=O)C1=COCCO1,13.1 µM (active),–
Cc1onc(C(=O)Nc2ccc3c(c2)OCO3)c1[N+](=O)[O-],inactive,–
CCOc1ccc(-n2c(O)c(/C=N/c3ccnn3Cc3ccncc3)c3ccccc3c2=O)cc1,inactive,–
O=C(O)CCn1c(Cc2ccccc2)nc2ccccc21,inactive,–
O=C(NCCN1CCN(Cc2ccccc2)CC1)c1cc2c(=O)[nH]c3ccccc3c2s1,10.4 µM (active),–
O=C(COc1coc(CN2CCN(c3ccccc3F)CC2)cc1=O)N1CCc2ccccc21,inactive,–
CCc1c(C)nc2c(OC)cccc2c1Cl,inactive,–
CC[N+](C)(CC)CCC[n+]1c(-c2ccccc2)c2cc(N)ccc2c2ccc(N)cc21,1.85 µM (active),–
